# Bioassay records (PubChem)
# The sample as a whole holds a higher share of hits than the screen did.
# PNC inhibitor = perinucleolar compartment assembly inhibition. PC3M PTB-GFP, PNC prevalence imaging, 16 h; hits give low values. activity change (PNC), negative = inhibition, % at 10 µM. 3.1% of 140,000 active. AID 2417;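 active = readout at or below -70, meaning at least 70% loss of cells showing the perinucleolar compartment, a nuclear body marking cancer cells; inconclusive = readout between -30 and a set limit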;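 also: plate controls were DMSO wells for no effect and camptothecin positive control wells for full effect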
#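 PC3M cells stably expressing PTB-GFP, 750–1000 cells/well, treated 16 h at 37 °C with compound (23 nl of library stock), in duplicate. After paraformaldehyde fixation and Hoechst stain, imaged at 20x; PNC prevalence scored by image analysis.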
# HTT ATP protect = Huntington cell model cytoprotection by ATP luminescence; 0.14% of 230,000 active; Potency, µM (highest dose often 56.4 µM), without a hit: cytoprotection (ATP increase), hits mostly activators; PC12 HTT-Q103 induced, cytoprotection, ATP luminescence, 40 h; also: potency is read from the fitted curve at half-maximal effect; % of control where 0% means no effect; nearly all actives have a fitted effect of over 45% in size
#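 ATP quantification (ATPlite) reports survival of PC12 cells in which tebufenozide, 100 nM final, switches on Htt exon 1 with 103 glutamines linked to GFP; compounds are titrated.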
# HTT aggregate = reduces HttQ103-GFP aggregates in PC12 cells | Potency, µM (series often up to 46.1 µM), without a hit: at the highest dose activity change, negative = inhibition, usual class: inhibitors | 1.1% of 220,000 active | PC12 HttQ103-GFP aggregates, Acumen cytometry, 40 h; also: potency is read from the fitted curve at half-maximal effect; % is scaled to controls: 0 for no effect and ±100 for the full control effect; nearly all actives have a fitted effect of over 60% in size
#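 Compounds (qHTS titration) were added to PC12 cells expressing an ecdysone-driven HTT exon 1 Q103–GFP fusion after induction with 100 nM tebufenozide. Aggregate formation was measured as GFP objects in cell lysates.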
# Active calls of the source: *; ? = inconclusive; · = no result given; [ ] = dose if it differs, or a comment. Unless noted, calls follow the shape of the dose curve; as a rule, active = well fitted curve in the direction sought with a large enough effect; inconclusive = small, poorly fitted or top-dose-only effect, or another doubt; inactive = no such curve, though single readings can be large; an effect the other way counts as inactive or inconclusive.
SMILES,PNC inhibitor,HTT ATP protect,HTT aggregate
COc1ccc(C2CC(c3ccccc3)=NN2c2ccc(S(N)(=O)=O)cc2)cc1OC (centres undefined),·,-16%,23%[9.22 µM]
CCc1nc(SCC(=O)c2cccc([N+](=O)[O-])c2)n[nH]1,21,·,12%
Cc1c2oc3c(C)ccc(C(=O)N[C@@H]4C(=O)N[C@H](C(C)C)C(=O)N5CCC[C@H]5C(=O)N(C)CC(=O)N(C)[C@@H](C(C)C)C(=O)O[C@@H]4C)c3nc-2c(C(=O)N[C@@H]2C(=O)N[C@H](C(C)C)C(=O)N3CCC[C@H]3C(=O)N(C)CC(=O)N(C)[C@@H](C(C)C)C(=O)O[C@@H]2C)c(N)c1=O,·,-46%,0.032µM*
COc1cccc(N/C(SCc2ccccc2C)=C(/C#N)C(=O)NCc2cccs2)c1,-22,10%[10 µM],18%
COC(=O)C(C(=O)Nc1ccccc1C)C1CCCC1 (centres undefined),-83*,-22%,11%
O=C(Nc1cccnc1)c1cnc2ccccc2n1,-88*,-4%,-18%
CCS(=O)(=O)c1nn2c(N)c(/C=C3/C=CC(=O)C(OC)=C3)c(=O)nc2s1,-116*,6%[10 µM],-15%
CCc1ccc(NC(=O)C2CCCN(S(C)(=O)=O)C2)cc1 (centres undefined),·,-52%,-11%
CCOC(=O)Cn1c(=O)oc2cc(S(=O)(=O)Nc3cc(Cl)ccc3OC)ccc21,-97*,-4%,3%
Cc1ccc(C2(O)CN(c3ccccc3C)C3=[N+]2CCS3)cc1 (centres undefined),16,20%[10 µM],-20%
COC(=O)c1ccn(C(=O)c2ccc(Cl)cc2)n1,0,-15%,5%
NC(=O)c1ccccc1NC(=O)CCc1ccccc1,1,-9%,4%
CC(=O)Nc1c(Br)cc(N2C(=O)CCC2=O)cc1Br,21,31%[10 µM],-13%
CCCCn1c(=O)c2c(c3ccccc31)OCC(=O)N2,19,-24%[0.074 µM],4%[9.22 µM]
CCC(=O)NCCc1nc2cc(NC(=O)c3cccs3)ccc2n1C,·,-56%,12%
COc1ccc(NC(=O)C(c2ccccc2)N(C)C(=O)c2ccc(=O)[nH]c2)cc1 (centres undefined),?,21%[10 µM],6%
CCCCCCN1N=C(C)C(C(=O)c2ccc(Cl)cc2)C1=O (centres undefined),-3,-48%,?
Cc1cc(C(=O)OCC(=O)Nc2ccccc2F)c(C)o1,39,9%,0%
Cc1cc(C(=O)OCC(=O)NC(C)(C)C)c2ccccc2n1,16,11%,-3%
CC(NC(=O)OCc1ccccc1)C(=O)Oc1cc2oc(=O)cc(-c3ccccc3)c2cc1Cl (centres undefined),33,-2%[10 µM],8.9µM*
CCCc1c(C(=O)NNc2ccc(C)cc2)cnn1-c1ccccc1,·,3%[10 µM],16%[9.22 µM]
CNc1nc(-c2c(C)noc2C)nc2ccccc12,·,3%,·
Cc1ccc(C)n1NC(=O)c1ccccc1,-14,10%,-12%
CCOC(=O)c1c(NC(=O)Cn2nnc(-c3ccc(Cl)cc3)n2)sc(C)c1C,7,-16%,-3%
COc1ccc(Cl)cc1NC(=S)NN1CCOCC1,·,4%[10 µM],-3%
SMILES,PNC inhibitor,HTT ATP protect,HTT aggregate
COc1cc(C2NC(C(=O)O)Cc3c2[nH]c2ccccc32)cc(OC)c1OC (centres undefined),?,-4%[10 µM],4%
O=C(N/N=C/c1cc2c3c(c1O)CCCN3CCC2)c1ccccc1O,-113*,·,0.89µM*
CC(C)(C)n1nnnc1C(c1ccc2ncccc2c1)N1CCC(O)CC1 (centres undefined),·,-44%,-12%
CN1c2ccccc2C(C)(C)C12CC(CCl)=NO2 (centres undefined),27,-47%,10%
CC(=O)Nc1ccc(S(=O)(=O)NCCSCc2ccco2)cc1,21,-53%,-8%
Cc1ccc(C#CC[N+]2(CC#Cc3ccc(C)cc3)CCCCC2)cc1,-16,-17%[10 µM],11µM*
CCCNS(=O)(=O)c1ccc(CCC(=O)NCCc2ccc(OC)c(OC)c2)cc1,·,-12%[10 µM],-17%[9.22 µM]
CCC(=O)N1CCc2cc(S(=O)(=O)NCCCN3CCN(Cc4ccccc4)CC3)ccc21,32,-2%,-25%
Brc1ccccc1OCCCCn1cnc2ccccc21,·,2%[10 µM],?
N#CC1=C(N)Oc2c(O)cc3ccccc3c2C1c1ccsc1 (centres undefined),123,-28%[1.9 µM],-22%
O=C1c2cc([N+](=O)[O-])ccc2-c2ccc3c4ccc5c6c(ccc(c7ccc1c2c73)c64)C(=O)c1cc([N+](=O)[O-])ccc1-5,·,-49%[10 µM],·
CCCN1Cc2cccc(C(=O)Nc3ccc4c(c3)OCO4)c2C1=O,11,-14%,1%
CCC1C(=O)CC(c2ccc([N+](=O)[O-])cc2)NC1c1ccc([N+](=O)[O-])cc1 (centres undefined),·,9%[10 µM],4%[9.22 µM]
CN1[C@H](CC(=O)c2ccccc2)CCC[C@H]1C[C@@H](O)c1ccccc1,·,2%[1.9 µM],·
CC(C)(C)C1CCc2onc(C(=O)O)c2C1 (centres undefined),·,3%[10 µM],4%[9.22 µM]
COc1cc2ncnc(NCc3cccc(Cl)c3)c2cc1OC,·,-77%,14µM*
OCCCn1c(-c2ccccc2)nc(=S)c2c1CCCC2,2,2.8µM*,·
COc1ccc(C2CC(C(F)(F)F)n3ncc(C(=O)NCc4cccnc4)c3N2)cc1OC (centres undefined),-82*,0%,5%
COc1cc(OC)c(C2=NOC(C(=O)N3CCN(C(=O)c4ccco4)CC3)C2)cc1Cl (centres undefined),·,-13%,?
COc1ccc(Cl)c(N2CCN(CCCNC(=O)Nc3ccc(C)cc3)CC2)c1,?,-35%,35µM*
Cc1n[nH]c(=O)n1-c1ccc(C(C)(C)C)cc1,·,30%,7%
CCOC(=O)c1c(Nc2ccccc2N)cc(C)nc1C,-107*,-6%[0.074 µM],-7%
COc1cccc(C(=O)N(Cc2nc(-c3ccc(C)cc3)no2)C(C)C)c1,-20,17%[0.074 µM],-2%
Cn1c(N=NC(=O)c2ccccc2)c(O)c2ccccc21,-86*,·,-13%
Cc1ccc(C)c(C(=O)N(Cc2nc(-c3ccc(Cl)cc3)no2)C(C)C)c1,-15,-1%,22µM*
SMILES,PNC inhibitor,HTT ATP protect,HTT aggregate
CCOc1ccc(NC(=O)c2ccccc2O)cc1,-104*,-40%[10 µM],?
Cc1ccc(C(=O)COC(=O)c2ccc3c(c2)C(=O)N(c2cccc4ncccc24)C3=O)cc1C,-16,-16%,22%
Cc1ccc(S(=O)(=O)NNC(=O)c2sccc2-n2cccc2)cc1,?,11%,5%
CCCCN(CC)CCCNC(=O)CC1Oc2ccccc2NC1=O (centres undefined),-109*,12%[10 µM],17%
O=c1c2c(nc3c(-c4ccccc4)c[nH]n13)CCC2,48,-23%,-24%
O=C(CCc1ccccc1)NC(NC(=S)Nc1ccc(Br)cc1)C(Cl)(Cl)Cl (centres undefined),?,-14%,-24%
Cn1c(=O)[nH]c(=O)c2c1nc(CN1CCN(c3ccc(F)cc3)CC1)n2CCc1ccccc1,-100*,20%[10 µM],9%
CN(C)c1ccnc2sc(C(N)=O)c(N)c12,10,26%,1.6µM*
COc1ccc(NC(=O)N2CC(C)OC(C)C2)cc1OC (centres undefined),24,13%,13%
CCOc1ccc(NC(=S)Nc2ccc(OCC)cc2)cc1,·,?,0%
CSc1c(CC(=O)Nc2ccccc2C(F)(F)F)n(Cc2ccccc2)c2ccccc12,-106*,20%[10 µM],-8%
Cc1cc(C)n2nc(C(=O)OCC(=O)Nc3ccc4c(c3)OC(F)(F)O4)nc2n1,13,-2%,-6%
COc1ccc(N=C2SC(CC(=O)Nc3ccccc3OC)C(=O)N2Cc2ccco2)cc1 (centres undefined),-104*,-6%[10 µM],-9%
Cn1c2ccccc2c2nn(-c3ccccc3)c(=O)cc21,47,0%,-8%
